What is called inhibition is the drop in the measured response relative to a control, in per cent.

Structures are written as SMILES. The source made the active and inactive calls.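 The calls were made as follows: active = mean inhibition over 43.08%, the solvent-only control mean plus 3 SD; inactive = the rest.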

Our source for the inhibition values is PubChem BioAssay.

Sequence of Nuclear receptor coactivator 3 (Homo sapiens) (Q9Y6Q9 whole entry, looked up, the tested form may be a part): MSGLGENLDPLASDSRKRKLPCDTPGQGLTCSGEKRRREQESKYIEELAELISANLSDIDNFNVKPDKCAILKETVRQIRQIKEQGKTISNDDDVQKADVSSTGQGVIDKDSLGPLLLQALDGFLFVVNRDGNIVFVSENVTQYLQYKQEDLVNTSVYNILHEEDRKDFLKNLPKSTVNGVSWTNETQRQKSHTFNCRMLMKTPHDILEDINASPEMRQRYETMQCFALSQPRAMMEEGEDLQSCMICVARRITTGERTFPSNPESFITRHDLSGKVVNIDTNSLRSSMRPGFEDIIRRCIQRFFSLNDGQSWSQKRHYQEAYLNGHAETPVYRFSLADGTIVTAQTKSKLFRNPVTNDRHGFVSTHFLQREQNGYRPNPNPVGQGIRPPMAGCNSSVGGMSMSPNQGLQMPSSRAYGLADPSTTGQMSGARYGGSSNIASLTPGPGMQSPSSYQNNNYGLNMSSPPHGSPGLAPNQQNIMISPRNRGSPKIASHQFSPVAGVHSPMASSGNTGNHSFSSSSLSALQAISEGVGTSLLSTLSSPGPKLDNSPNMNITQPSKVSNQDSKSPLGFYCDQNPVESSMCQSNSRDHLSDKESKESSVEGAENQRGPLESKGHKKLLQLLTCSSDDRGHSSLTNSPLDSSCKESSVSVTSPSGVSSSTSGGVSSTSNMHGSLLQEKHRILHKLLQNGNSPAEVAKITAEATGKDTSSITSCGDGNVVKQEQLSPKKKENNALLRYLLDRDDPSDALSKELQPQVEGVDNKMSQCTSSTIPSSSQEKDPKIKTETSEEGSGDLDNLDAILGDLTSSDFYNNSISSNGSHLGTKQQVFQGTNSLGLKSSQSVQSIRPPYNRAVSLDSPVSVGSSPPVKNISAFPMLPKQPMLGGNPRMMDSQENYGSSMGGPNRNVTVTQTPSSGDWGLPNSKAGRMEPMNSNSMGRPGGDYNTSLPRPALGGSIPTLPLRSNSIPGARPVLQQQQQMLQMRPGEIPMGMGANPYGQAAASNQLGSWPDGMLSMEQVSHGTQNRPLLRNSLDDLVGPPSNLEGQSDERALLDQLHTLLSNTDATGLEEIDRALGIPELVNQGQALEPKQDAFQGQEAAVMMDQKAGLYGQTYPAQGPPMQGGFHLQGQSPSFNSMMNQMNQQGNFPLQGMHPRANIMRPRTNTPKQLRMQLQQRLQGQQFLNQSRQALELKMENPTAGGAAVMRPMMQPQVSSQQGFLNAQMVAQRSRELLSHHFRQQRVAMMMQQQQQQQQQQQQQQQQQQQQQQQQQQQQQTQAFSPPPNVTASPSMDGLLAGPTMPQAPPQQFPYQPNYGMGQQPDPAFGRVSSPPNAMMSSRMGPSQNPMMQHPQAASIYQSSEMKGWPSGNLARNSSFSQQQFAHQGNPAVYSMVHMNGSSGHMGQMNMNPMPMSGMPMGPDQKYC

The assay concerns the target Nuclear receptor coactivator 3 (Homo sapiens) (UniProt Q9Y6Q9). Description: SRC3 coactivator transcriptional activity inhibitors, confirmation, cell-based, luminescence, quadruplicate (AID 588792).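 Also: 0% = DMSO treated cells and 100% = gossypol at 36 µM.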 Particulars: HEK293 GAL4-SRC3 luciferase reporter, at 3.6 µM, stronger effect = higher value. On the technique in general: Reporter assays use an easily measured gene product as a stand-in for the process of interest.
On to `Cc1ccc2c(c1)c(C)cc[n+]2Cc1ccccc1`, for which the inhibition was 10.7% (inactive).
Next, `CCOC(=O)CC/C(C)=N\N=C1\SC(CC(=O)O)C(=O)N1c1ccccc1` (stereo unspecified): 0.21% (inactive).
Next, `COc1ccc(-c2nc3c(c(SCC(=O)N4CCOCC4)n2)Cc2c(CO)cnc(C)c2O3)cc1`: 5.29% (inactive).
Then `Nc1nc2c(F)cccc2s1`, with -3.71% (inactive); and `Cc1cc(C)nc(/N=C(\N)Nc2ccc(OCCC(C)C)cc2)n1`, with -1.86% (inactive).
For `Cc1noc(C)c1CN1C(=O)NC2(CCCCCCC2)C1=O`, the inhibition was 0.62% (inactive).
As for `CCOc1ccc(OCC)c(NC(=O)CN(C)S(=O)(=O)c2cccc3nsnc23)c1`, the inhibition was 1.36% (inactive).
Consider `Cc1cccc(OCC(=O)NCC(=O)N/N=C/c2ccc(O)cc2O)c1`, for which the inhibition is 15.4% (inactive).
Consider `CC(=NNC(=O)c1ccncc1)c1ccc2ccccc2c1O`, for which the inhibition is 45.1% (active).
Next, `COc1cccc(C(=O)CC(=O)C(=O)Nc2cccc([N+](=O)[O-])c2C)c1`: -3.08% (inactive).
Consider `CC1=C/C(=N\OS(=O)(=O)c2ccccc2)C(C)=CC1=O`, for which the inhibition was 19.7% (inactive).
Next, `N#Cc1c(NCc2ccccc2)ccnc1Cl`: 27.5% (inactive); `C/C(=N\NC(=S)Nc1cc(S(=O)(=O)N2CCOCC2)ccc1Cl)c1ccccc1F`: 31.8% (inactive).
On to `CCN1/C(=C/c2cc[n+](C)cc2)C=Cc2cc(C)ccc21`, for which the inhibition was 17% (inactive).
Next, `COc1ccc(C)cc1NS(=O)(=O)c1ccc(NC(=O)CN(c2cc([N+](=O)[O-])ccc2C)S(C)(=O)=O)cc1`: 58.6% (active); `CC(C)OP(=O)(OC(C)C)/C(C=O)=N\Nc1ccc([N+](=O)[O-])cc1`: 7.9% (inactive).
